# Screening results (PubChem BioAssay)
# RE007 growth inh: less growth of the S. pombe RE007 Vpr strain; S. pombe RE007 Vpr strain, BacTiter-Glo ATP luminescence, 24 h; Potency, µM (titrated, usually from 92.2 µM), without a hit: at the highest dose activity change, negative = less growth, hits mostly inhibitors; hit rate 0.21% among 360,000; active = well fitted falling curve with a large enough effect; inconclusive = small, poorly fitted or top-dose-only effect; inactive = no such curve, though single readings can be large or run the other way; note: potency is the fitted concentration of half-maximal effect; nearly all actives have a fitted effect of over 50% in size
#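 Fission yeast strain RE007, carrying one chromosomally integrated HIV-1 vpr copy, was seeded at OD 0.01 in PMG+AL medium with 23 nL pinned compound. After 24 h at 30 °C and 99% humidity, viability was read by BacTiter-Glo luminescence.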
# HCMV antiviral: blocks human cytomegalovirus replication; HFF cells, HCMV-luciferase reporter, 72 h; active compounds read low; activity change, negative = inhibition, % at 57.5 µM; hit rate 4.5% among 410,000; AID 1259415; in the data active = activity change below about -60%; inconclusive = no clear call, values can overlap the other calls; inactive = above about -39%
#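 Luciferase read-out from HCMV-luciferase-infected HFFs (MOI 1 PFU/cell) 72 h post infection at 37C; compounds added after 16 h cell attachment; activity normalized between buffer-only basal and Salinomycin (10uM) inhibitor controls.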
# Sm TGR inh: blocks Schistosoma mansoni thioredoxin glutathione reductase; Q962Y6; purified TGR, DTNB reduction, TNB absorbance 405 nm; Potency, µM (highest dose often 114 µM), for the others: at the top dose activity change, negative = inhibition, usual class: inhibitors; hit rate 3% among 360,000; AID 485364; note: potency is the fitted concentration of half-maximal effect; nearly all actives have a fitted effect of over 60% in size
#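 First, TGR (20 nM dispensed) and NADPH were mixed with compound. Second, a 15 min room-temperature incubation followed. Third, further NADPH and then DTNB were added to start the reaction. Finally, TNB absorbance was monitored kinetically.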
# Giardia FBPA inh: inhibitors of Giardia lamblia fructose-1,6-bisphosphate aldolase; A8B2U2; purified Giardia FBPA; Potency, µM (titrated, usually from 59.6 µM), for the others: at the top dose activity, negative = inhibition, usual class: inhibitors; hit rate 0.71% among 290,000; note: potency is the fitted concentration of half-maximal effect; nearly all actives have a fitted effect of over 55% in size
# Target sequence (A8B2U2 whole entry, looked up): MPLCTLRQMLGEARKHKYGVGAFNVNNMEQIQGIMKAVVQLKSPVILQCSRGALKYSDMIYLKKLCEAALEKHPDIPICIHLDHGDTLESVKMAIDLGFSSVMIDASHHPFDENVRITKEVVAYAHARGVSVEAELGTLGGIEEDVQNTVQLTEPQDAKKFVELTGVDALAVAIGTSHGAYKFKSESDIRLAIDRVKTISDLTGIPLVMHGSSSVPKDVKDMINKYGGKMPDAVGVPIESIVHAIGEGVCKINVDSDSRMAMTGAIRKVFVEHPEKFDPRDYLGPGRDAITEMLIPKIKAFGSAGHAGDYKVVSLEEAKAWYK
#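 Giardia FBPA (40 nM reagent) was preincubated 10 min at RT with compound (up to 57.5 uM final), then substrate plus GAPDH/TPI/NAD/arsenate coupling system with diaphorase/resazurin was added; resorufin fluorescence (525/598 nm) was read after 20 min.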
# FMDV antiviral: antivirals against foot and mouth disease virus | FMDV antiviral cell-based qHTS | Potency, µM (top dose mostly 57.9 µM), inactives show at the highest dose activity change, negative = inhibition, most hits filed as inhibitors | hit rate 1.2% among 410,000 | AID 1159524; calls by dose curve; tested in HEK293T cells; note: read-out not given here; potency is the fitted concentration of half-maximal effect; nearly all actives have a fitted effect of over 45% in size
# TbPYK inhibitor: T. brucei pyruvate kinase inhibition. hit rate 0.12% among 410,000. Potency, µM (highest dose often 76.8 µM), for inactives: top-dose activity, negative = inhibition, hits mostly inhibitors. AID 624173. Q57TT1. TbPYK enzyme, Kinase-Glo Plus ATP luminescence, 45 min; note: potency is the fitted concentration of half-maximal effect; nearly all actives have a fitted effect of over 50% in size
#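 Luminescence from Kinase-Glo Plus, added after a 45-minute room-temperature reaction, served as the end-point read-out. The enzyme and substrate were preincubated with compound before ADP (130 uM final) initiated turnover. Concentration-effect curves came from normalized qHTS data.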
# * marks the source's active call; other numbers are inactive results; ? = inconclusive; · = no result shown; [ ] = remark or other dose. A selection: hits, their analogues and other compounds. The true share with any hit is near 7.7%. Unless noted, calls come from the whole dose curve; as a rule, active = well fitted curve in the direction sought with a large enough effect; inconclusive = small, poorly fitted or top-dose-only effect, or another doubt; inactive = no such curve, though single readings can be large; an effect the other way counts as inactive or inconclusive. % is set by controls: 0 for no effect and ±100 for the full control effect.
SMILES,RE007 growth inh,HCMV antiviral,Sm TGR inh,Giardia FBPA inh,FMDV antiviral,TbPYK inhibitor
COc1ccc(C(=O)Cn2c(C)nc([N+](=O)[O-])c2Br)cc1,31.9%,13.3,2.51µM*,2.1%,?,2.0%
Cc1cc(C(=O)NCc2ccco2)c2ccccc2n1,-10.6%,38.2,44.0%,6.7%,4.8%,-1.6%
CC(C)NC1=C(Cl)C(=O)c2ccccc2C1=O,?,?,28.2µM*,?,-0.7%,-5.3%
Cc1ccc(CN2CCNC(=O)C2CC(=O)N(C)C2CCCCC2)o1 (configuration not stated),2.4%,-21.6,?,-0.7%,-8.1%,-25.0%
CCCS(=O)(=O)NC(=O)C1(C)CCCN(C(=O)c2cc(C)n(C(C)(C)C)n2)C1 (configuration not stated),10.3%,-64.5*,·,·,4.8%,4.8%
CN(c1ccccc1)S(=O)(=O)c1cc(C(=O)N2CCN(c3ccccn3)CC2)ccc1Cl,-26.4%,-16.1,5.5%,2.2%,12.6µM*,-14.2%
COc1ccc(/C=C/C(O)=C2/C(=O)N(C)C3(C)CC2c2ccccc2O3)cc1 (configuration not stated),7.9%,-84.9*,5.2%,-10.2%,14.1µM*,-18.3%
Cc1cccc(NC(=O)CN2C(=O)N/C(=C/c3cc(C)n(C)c3C)C2=O)c1,-12.9%,-9.4,25.1µM*,-10.9%,-0.3%,-19.1%
CC(C)=CC(=O)OCc1csc(CC(=O)Nc2ccccc2C)n1,12.2%,-15.8,2.1%,·,31.6%,-3.5%
O=C1CC(N2CCOCC2)C(=O)N1c1ccc(Cl)cc1 (configuration not stated),?,-1.5,22.4µM*,1.5%,-14.1%,-6.4%
CCCOc1ccc(-c2nonc2NC(=O)c2oc3ccc(C)cc3c2C)cc1OCCC,·,2.6,12.0%,·,-21.2%,0.8%
Cc1cc(C)nc(NC(=NCCc2c[nH]c3ccccc23)NC(=O)c2ccco2)n1,-11.4%,-18.5,1.1%,-3.2%,?,-5.1%
COc1ccccc1CNC(=O)CCn1nc(C)c2c(C)n(-c3ccccc3)nc2c1=O,·,-20.9,0.6%,·,-0.8%,1.9%
Cc1cc(C(=O)Nc2cccc(-c3nc(CNC(=O)c4cc5ccccc5[nH]4)c(C)o3)c2)c(C)o1,·,·,·,·,16.5%,·
O=C(Nc1ncc([N+](=O)[O-])s1)c1ccc2c(c1)OCO2,?,-92.9*,4.6%,-26.3%,3.16µM*,?
Cc1ccc(-c2nc(NC(=O)c3nn(C)cc3[N+](=O)[O-])sc2C)cc1C,-4.8%,-106.9*,-8.4%,-0.3%,12.6µM*,-6.0%
Cc1ccc2nc(SCc3nc4cc(Cl)ccc4c(=O)[nH]3)[nH]c2c1,6.1%,-19.1,5.3%,0.9%,-22.7%,-0.9%
COc1ccc(NC(=O)c2c(NC(=O)C(F)(F)F)sc3c2CCCCC3)cc1,·,-23.4,1.7%,·,-12.6%,12.7%
COc1ccc2c(c1)Cc1sc(NC(=O)c3cccc(C)c3)nc1-2,·,-69.6*,-11.5%,·,5.3%,5.5%
O=C(CCSc1nc(-c2ccco2)cc(C(F)(F)F)n1)NCC1CCCO1 (configuration not stated),17.4%,-34.2,9.5%,2.1%,0.0%,-11.3%
CC1(C(=O)Nc2ccc3[nH]ncc3c2)CCN1C(=O)Cc1ccc(-c2ccccc2)cc1 (configuration not stated),2.6%,?,·,·,39.8µM*,1.9%
CCN(CC)S(=O)(=O)c1ccc(NC(=O)CC(NC(C)=O)c2ccccc2)cc1 (configuration not stated),14.0%,-81.2*,-2.0%,-0.1%,14.4%,-4.9%
Cc1nn2c3c(cnc2c1-c1ccccc1)C(=O)CC(c1ccccc1)C3 (configuration not stated),-3.2%,?,12.2%,4.6%,10.0%,3.8%
CCN(c1ccc(OC)cc1)S(=O)(=O)c1ccc(-c2ccc(=O)[nH]n2)o1,6.3%,-63.5*,2.9%,·,-26.3%,0.4%
COC(=O)[C@@]1(C)C=C[C@@H](Cc2ccccc2)N1C,·,·,·,-3.6%,·,·
SMILES,RE007 growth inh,HCMV antiviral,Sm TGR inh,Giardia FBPA inh,FMDV antiviral,TbPYK inhibitor
COc1cccc(C(=O)Nc2cc(-c3ccccc3)no2)c1,·,94.2,1.1%,·,-41.1%,0.5%
COc1ccc(CCNC(=O)c2cnn(-c3ccc(C)c(C)c3)c2NC(=O)c2ccco2)cc1OC,-17.4%,?,11.3%,-4.8%,1.0%,1.6%
Cc1[nH][nH]c(=O)c1C(c1ccc(-c2ccc(Cl)c(C(=O)O)c2)o1)c1c(C)[nH][nH]c1=O,-27.9%,-7.0,15.8µM*,7.06µM*,7.2%,-16.5%
COc1cc2c(cc1NC(=O)Nc1ccc(F)cc1)oc1ccccc12,-10.2%,-65.6*,-8.2%,0.4%,-4.9%,-9.9%
CCCC[P+](CCCC)(CCCC)Cc1ccc(NC(=O)[C@@H](Cc2ccc3ccccc3c2)NC(=NC2CCCCC2)NC2CCCCC2)cc1,·,·,·,4.3%,-12.4%,·
Cc1cccc(Nc2nc(-c3ccccc3)c3cc(C)ccc3n2)c1,·,-34.4,-1.2%,·,-18.6%,1.2%
Cc1nn(-c2ccc(F)cc2)c(Cl)c1/C=C/C(=O)OCC(=O)Nc1ccc(F)cc1F,-9.8%,6.8,-0.6%,1.0%,0.0%,-2.6%
COc1cccc(OC)c1OCCOc1ccc(C(=O)c2ccccc2)cc1,-5.7%,-65.8*,0.7%,-0.6%,31.6µM*,-8.7%
COc1ccc(C2CC(c3ccccc3)=NN2C(=O)c2cccs2)cc1 (configuration not stated),5.2%,-15.5,0.8%,2.8%,19.8%,9.7%
Cc1c(C(=O)Nc2ccc(F)cc2F)oc2ccc3c(c12)C(=O)CC(C)(C)O3,·,?,-26.4%,·,0.0%,-2.3%
Cc1ccn2c(c1)nc(=S)n2C(=O)c1ccccc1,-1.5%,?,0.0%,-3.3%,-26.8%,-28.2%
CC[C@@H](C)C(N)C(=O)O (some centres not stated),·,·,·,-1.8%,·,0.0%
Cc1nc(NC(=O)c2ccc(Cl)cc2)nc2cc3c(cc12)OCO3,-1.5%,-4.0,4.6%,6.7%,-22.0%,-7.4%
COc1cccc(N2CCN(c3c(C#N)c(C(F)(F)F)nn3C)CC2)c1,-16.2%,-94.3*,16.6%,-3.9%,?,-4.6%
COc1cccc(CNC(=O)c2sc3ncccc3c2-n2c(C)ccc2C)c1OC,·,-39.1,9.4%,·,?,1.0%
COc1ccc(N2CCN(c3ncnc4scc(-c5ccc(F)cc5)c34)CC2)cc1,-1.9%,-39.9,-15.1%,-2.1%,28.2µM*,6.5%
N#CC1=C(N)N2C(=C(C#N)C1c1cccc(Br)c1)Nc1ccccc12 (configuration not stated),-27.4%,-97.4*,-11.2%,-0.3%,7.94µM*,-0.5%
CCN1CCN(c2cc(C)c3cc(NC(=O)/C=C/c4cccc(Cl)c4)ccc3n2)CC1,·,-101.4*,6.7%,·,-6.6%,1.2%
COc1cc(C2C(C#N)=C(N)N(c3ccc(F)cc3)C3=C2S(=O)(=O)CC3)ccc1O (configuration not stated),-21.0%,-10.3,44.7µM*,?,-3.6%,?
O=C(O)c1ccc(NC2=C(Cl)C(=O)c3ccccc3C2=O)cc1,1.8%,?,?,?,25.1µM*,-17.2%
